Inconclusive results are not listed. Active and inactive are the calls of the source. Calls follow the shape of the dose curve; as a rule, active = well fitted inhibition curve with a large enough effect; inconclusive = small, poorly fitted or top-dose-only effect; inactive = flat fitted curve, though single readings scatter.
Assay: BET inhibitor-based combinations targeting novel dependencies in MECOM-rearranged (r) AML: AML-191 cell line (AID 2202236; also: nearly all actives have a fitted effect of over 35% in size;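 as to viability (% of control): plate controls were vehicle wells for no effect and wells without cells for full effect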)
Conditions: AML-191 viability, CellTiter-Glo luminescence, 48 h; series mostly up to 46 µM; viability (% of control): at the top concentration
Procedure, shortened: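 500 cells/well; 11-pt dose curve; 48 h, standard incubator; CellTiter-Glo luminescence after 15 min RT; DMSO/empty-well normalization; AUC plus Z-AUC (mean-centered within each line).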
Potency is read from the fitted curve at half-maximal effect.

With `C=CCN1C[C@H](C(=O)N(CCCN(C)C)C(=O)NCC)CC2c3cccc4[nH]cc(c34)C[C@H]21` (stereo not given in full) as the molecule, how does the “viability (% of control)” value read?
Its value is 108% (inactive).

Which “viability (% of control)” value does the source give for `CCC(C)CNCC(=O)N1CCc2sccc2C1c1cccc(C)n1` (stereo not given) here?
The value was 111% (inactive).

Which Potency does the source give for `COc1ccc2c(c1OC)C(=O)OC2[C@H]1c2c(cc3c(c2OC)OCO3)CCN1C` (stereo not given in full) here?
The Potency was 13200 nM (active).

For `C[C@H]1CNCCCN1S(=O)(=O)c1cccc2cncc(F)c12`, which “viability (% of control)” value is on record?
The value was 99.2% [at 15.6 µM] (inactive).

For `Cc1ccc(NC(=O)NCc2ccc3c(c2)CN(C2CCC(=O)NC2=O)C3=O)cc1Cl` (stereo not given), which Potency is on record?
The Potency was 2.3 nM (active).

Which “viability (% of control)” value does the source give for `CC(=O)NCCCS(=O)(=O)O` here?
Its value is 113% [at 15.6 µM] (inactive).

For `COc1cc2c(cc1OC)CN(CCc1ccc(-n3nnc(-c4cc(OC)c(OC)cc4NC(=O)c4cc(=O)c5ccccc5o4)n3)cc1)CC2`, which viability (% of control) is on record?
Its viability (% of control) is 99.1% [at 0.315 µM] (inactive).

For `CCCCCCCOc1ccc(CCC(N)(CO)CO)cc1C(F)(F)F`, which Potency is on record?
Its Potency is 18600 nM (active).

For `C[C@@H]1C(=O)OC2[C@H](O)[C@]34[C@H]5C[C@@H](C(C)(C)C)[C@]36[C@@H](OC(=O)[C@@H]6O)O[C@@]4(C(=O)O5)[C@]21O` (stereo not given in full), which “viability (% of control)” value is on record?
The value was 104% (inactive).

Which Potency does the source give for `Fc1cccc(-n2cnc3c(NCc4nc5c(F)c(F)ccc5[nH]4)nc(N4CCOCC4)nc32)c1` here?
The Potency was 166 nM (active).

For `Cc1ccc(C(=O)N(CCCN)[C@@H](c2nc3cc(Cl)ccc3c(=O)n2Cc2ccccc2)C(C)C)cc1`, which Potency is on record?
Its Potency is 41.7 nM (active).

With `C[C@]12CCC3=C4CCC(=O)C=C4CC[C@H]3[C@@H]1CC[C@@]2(O)CC#N` as the molecule, how does the “viability (% of control)” value read?
Its value is 94.2% (inactive).

Which Potency does the source give for `C[C@H](NC(=O)c1c(N)nn2cccnc12)c1cc2cccc(C#Cc3cnn(C)c3)c2c(=O)n1-c1ccccc1` here?
Its Potency is 1820 nM (active).

Which Potency does the source give for `Cc1c(C(=O)Nc2ccc(Oc3ccnc4[nH]cc(-c5ccccc5)c34)c(F)c2)c(=O)n(-c2ccc(F)cc2)n1C` here?
The Potency was 590 nM (active).

For `CN(C)C[C@@H]1CCn2cc(c3ccccc32)C2=C(C(=O)NC2=O)c2cn(c3ccccc23)CCO1`, which Potency is on record?
The Potency was 7420 nM (active).

Which Potency does the source give for `CCNCCc1ccc(CN(CC)c2cc(OC)ccc2[C@@H]2CCc3cc(O)ccc3C2)cc1` here?
The Potency was 7420 nM (active).

With `C[C@@]12O[C@@H](C[C@]1(O)CO)n1c3ccccc3c3c4c(c5c6ccccc6n2c5c31)CNC4=O` as the molecule, how does the Potency read?
Its Potency is 52.5 nM (active).

With `CCCc1cc(C(=O)N[C@H](Cc2ccc(-c3cccc(OC(F)(F)F)c3)nc2)C(=O)N[C@@H]2CCNC2)sc1C` as the molecule, how does the Potency read?
Its Potency is 16600 nM (active).

Which Potency does the source give for `COC(=O)Nc1nc2ccc(C(=O)c3ccccc3)cc2[nH]1` here?
The Potency was 263 nM (active).

With `COc1cc2c(NC3CCN(C)CC3)nc(N3CCCN(C)CC3)nc2cc1OCCCN(C)C` as the molecule, how does the “viability (% of control)” value read?
Its value is 118% (inactive).

For `CCS(=O)(=O)N1CCC(C(C)n2c(C)c(C(=O)NCc3c(OC)cc(C)[nH]c3=O)c3ccccc32)CC1` (stereo not given), which “viability (% of control)” value is on record?
The value was 115% (inactive).

With `COC(=O)[C@@H]1CC2=CC(=O)CC[C@]2(C)[C@@]23O[C@@H]2C[C@@]2(C)[C@@H](CC[C@@]24CCC(=O)O4)[C@H]13` as the molecule, how does the “viability (% of control)” value read?
Its value is 105% (inactive).

For `COc1cc2c3c(n(CCCn4ccnc4)c(=O)c2cc1OC)-c1cc2c(cc1C3=O)OCO2`, which Potency is on record?
The Potency was 33.2 nM (active).

Which Potency does the source give for `C[C@@H]1COCCN1c1cc(-c2ccnn2C)c2ccnc(-c3ccn[nH]3)c2n1` here?
Its Potency is 296 nM (active).

Which “viability (% of control)” value does the source give for `CNC(=O)c1c(C)oc2cc(Oc3ncnc4cc(OC)c(OC)cc34)ccc12` here?
The value was 101% (inactive).
